# Test results as given in PubChem BioAssay (NCATS).
# “And” between values parts separate entries of the source, which are not always exact repeats. Equal entries are not always repeated. Inconclusive results are not listed. Where a call stands in place of a potency, no number is given. The source made the active and inactive calls. Unless noted, the call rests on the fitted dose curve; in most records, active means well fitted curve in the direction sought with a large enough effect; inconclusive means small, poorly fitted or top-dose-only effect, or another doubt; inactive means no such curve, though single readings can be large; an effect the other way counts as inactive or inconclusive.
# Experiments:
# [1] = Validation of Assay for Modulators of Lamin A Splicing (AID 1459; active means well fitted curve in the direction sought with a large enough effect in the signal ratio; the % refers to the signal ratio;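 further: cells exposed to compound for two days before reading; ratio rise marks activators and ratio drop marks inhibitors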); conditions: Lamin A splicing dual RFP/GFP fluorescence reporter; series mostly up to 9.22 µM
# Summary of the method: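 Splicing correction is reported by an EGFP-containing lamin A minigene in stably transfected S3 HeLa cells, while DsRed2 controls for viability and nonspecific signal. Cells are exposed to compounds for 48 hrs before the GFP over RFP ratio is taken.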
# [2] = qHTS Assay for Lipid Storage Modulators (AID 1519; calls by dose curve); conditions: Drosophila S3 cells, BODIPY lipid droplet/cell ratio, laser cytometry, cells loaded with oleic acid; for activity change, negative = inhibition: at 57.5 µM (top of the series)
# Summary of the method: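 Cells seeded at 5,000 per well were treated with compounds over a concentration series and loaded with oleic acid (400 uM, as added). Lipid droplet fluorescence (488 nm excitation, 500-530 nm channel) was read by laser-scanning cytometry and normalized to 20 uM Triacsin C.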
# [3] = Counterscreen for APE1 Inhibitors: Fluorescent Dye Displacement Validation Assay (AID 1707); conditions: fluorescent dye displacement from DNA; series mostly up to 57.1 µM
# Summary of the method: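 Thiazole Orange displacement from dsDNA: 250 nM ThO with 50 nM TAMRA-labelled abasic-site (tetrahydrofuran) duplex in 50 mM Tris-HCl pH7.5, 50mM NaCl, 2 mM MgCl2, 0.01% Tween-20. Loss of endpoint fluorescence (ex 480 nm, em 540 nm) flags DNA binders.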
# [4] = biological target: Alpha-galactosidase A (Homo sapiens) (UniProt P06280); test: Counterscreen for Glucocerebrosidase Inhibitors: qHTS Assay for Human alpha-Galactosidase at pH 4.5 (AID 992); conditions: purified enzyme, fluorogenic substrate; series mostly up to 76.9 µM
# Chain of Alpha-galactosidase A (Homo sapiens) (P06280 whole entry, looked up): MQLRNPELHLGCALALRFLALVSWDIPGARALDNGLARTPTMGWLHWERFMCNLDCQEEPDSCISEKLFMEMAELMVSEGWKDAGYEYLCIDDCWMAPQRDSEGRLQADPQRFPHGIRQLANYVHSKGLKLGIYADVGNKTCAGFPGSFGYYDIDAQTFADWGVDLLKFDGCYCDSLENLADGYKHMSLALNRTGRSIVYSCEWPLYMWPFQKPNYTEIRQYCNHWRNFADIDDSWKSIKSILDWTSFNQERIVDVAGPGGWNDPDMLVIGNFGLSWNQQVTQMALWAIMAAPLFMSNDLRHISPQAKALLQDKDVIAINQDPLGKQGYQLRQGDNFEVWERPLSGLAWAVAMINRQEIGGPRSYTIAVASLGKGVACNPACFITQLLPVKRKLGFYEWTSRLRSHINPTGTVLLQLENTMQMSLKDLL
# Summary of the method: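 Enzyme at 2 nM final was combined with compound (0.7 nM to 77 uM) and 80 uM 4-methylumbelliferyl alpha-D-galactopyranoside in 50 mM citric acid, 0.005% Tween-20, pH 4.5. After 20 min at room temperature, fluorescence was read (Ex 365/Em 440 nm); AC50 came from Hill fits.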
# [5] = biological target: alpha-glucosidase (Oryza sativa, rice) (UniProt Q653V4); test: Counterscreen for Glucocerebrosidase Inhibitors: qHTS Assay for Rice alpha-Glucosidase at pH 5.0 (AID 997); conditions: rice alpha-glucosidase enzyme activity; series mostly up to 76.9 µM
# Summary of the method: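 Rice alpha-glucosidase (4 nM final) with 400 uM 4-methylumbelliferyl-alpha-D-glucopyranoside in citrate buffer pH 5.0, 20 min at room temperature, stopped at pH 10; fluorescence 365/440 nm, compounds 0.7 nM–77 uM, AC50 from Hill fits.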
# [6] = biological target: DNA repair nuclease/redox regulator APEX1 (Homo sapiens) (UniProt P27695); test: qHTS Validation Assay for Inhibitors of the Human Apurinic/apyrimidinic Endonuclease 1 (APE1) (AID 1705;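 further: TAMRA fluorescence gain over two minutes as APE1 cuts a quenched THF abasic duplex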); conditions: purified APE1 endonuclease activity, fluorescence, titration; series mostly up to 57.1 µM
# Chain of DNA repair nuclease/redox regulator APEX1 (Homo sapiens) (P27695 whole entry, looked up): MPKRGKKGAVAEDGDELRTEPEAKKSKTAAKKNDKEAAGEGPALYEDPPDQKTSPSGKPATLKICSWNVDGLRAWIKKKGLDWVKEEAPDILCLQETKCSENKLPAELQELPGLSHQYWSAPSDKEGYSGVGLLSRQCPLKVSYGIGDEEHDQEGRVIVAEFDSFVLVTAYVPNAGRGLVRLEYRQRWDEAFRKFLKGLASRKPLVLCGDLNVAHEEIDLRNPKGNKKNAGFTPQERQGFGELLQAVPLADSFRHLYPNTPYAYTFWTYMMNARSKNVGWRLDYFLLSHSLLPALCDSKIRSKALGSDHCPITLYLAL
# Summary of the method: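 Endonuclease activity of human APE1 is followed as dequenching when the enzyme incises a tetrahydrofuran abasic site in a short duplex labelled 5'-TAMRA/3'-BHQ-2 (50 nM final), after 15 min enzyme–compound preincubation at room temperature.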
# [7] = Cell Viability - LYMP2-024 (AID 988); conditions: LYMP2-024 lymphoblastoid cell viability; series mostly up to 92.2 µM; further: nearly all actives have a fitted effect of over 60% in size
# Summary of the method: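 Human lymphoblastoid cells (2500/well) in complete medium were preincubated 5 hr at 37 C, then exposed to compounds for 24 hr at 37 C. Intracellular ATP was read by CellTiter-Glo luminescence; AC50 from Hill-equation fits of concentration-response data.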
# [8] = Cell Viability - LYMP2-026 (AID 989); conditions: LYMP2-026 lymphoblastoid cell viability, qHTS; series mostly up to 92.2 µM; further: nearly all actives have a fitted effect of over 50% in size
# Summary of the method: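 Human lymphoblastoid cells (2500/well) in complete medium were preincubated 5 hr at 37 C, then exposed to compounds for 24 hr at 37 C. Cellular ATP was read by CellTiter-Glo luminescence; AC50 from Hill-equation fits of concentration-response data.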
# [9] = Cell Viability - LYMP1-002 - Assay at 24 hr (AID 993); conditions: LYMP1-002 lymphoblastoid cells viability; series mostly up to 92.2 µM
# Summary of the method: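 Human lymphoblastoid LYMP1-002 cells, 2500/well in complete medium, were treated with compounds for 24 h at 37 C; intracellular ATP was read by CellTiter-Glo luminescence. AC50 values came from Hill-equation fits of qHTS concentration-response data.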
# [10] = Cell Viability - LYMP1-002 - Assay at 40 hr (AID 994); conditions: LYMP1-002 lymphoblastoid cell viability; series mostly up to 92.2 µM; further: nearly all actives have a fitted effect of over 60% in size
# Summary of the method: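 Human lymphoblastoid cells, 2500/well in complete medium, were preincubated 5 hr at 37 C, then exposed to compounds for 40 hr at 37 C. Intracellular ATP was read by CellTiter-Glo luminescence after 30 min at room temperature; AC50 from Hill-equation fits.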
# [11] = measured here: cell count channel max response
# [12] = measured here: lipid channel max response
SMILES,outcome [1],"activity change, negative = inhibition [2]","max response [2, 11]","max response [2, 12]",Potency [3],outcome [4],outcome [5],Potency [6],Potency [7],Potency [8],Potency [9],Potency [10]
COc1cc2nc(N3CCN(C(=O)OCc4ccccc4)C(C(=O)NC(C)(C)C)C3)nc(N)c2cc1OC (stereo unspecified),inactive,1.16% (inactive),38.8%,39.8%,inactive,–,–,–,–,–,–,–
N.N.O=C(O)C1(C(=O)O)CCC1.[Pt],inactive,7.88% (inactive) and 0.357% (inactive),15.2% and -33.4%,23.7% and -31.2%,inactive,inactive,inactive,inactive,–,–,–,–
NCCCCC(=O)O,inactive,7.28% (inactive) and -0.299% (inactive),-8.72% and -47.7%,11.7% and -48.3%,inactive,inactive,inactive,inactive,–,–,–,–
NCCSSCCN,inactive,3.98% (inactive),9.22%,16.2%,inactive,inactive,inactive,–,–,–,–,–
O=C(O)c1cc([N+](=O)[O-])ccc1NCCCc1ccccc1,inactive,0.312% (inactive),-11.5%,-12.2%,inactive,inactive,inactive,inactive,–,–,–,–
CC(C)NCC(O)COc1cccc2ccccc12 (stereo unspecified),inactive,10.9% (inactive),7.26%,23.9%,inactive,–,–,–,inactive,inactive,inactive,inactive
CN1CCC[C@H]1c1cccnc1,inactive,2.76% (inactive) and 1.23% (inactive),8.37% and -8.82%,10.7% and -7.32%,inactive,–,–,inactive,inactive,inactive,inactive,inactive
COc1cc2c(CCNC(C)=O)c[nH]c2cc1Cl,inactive,-11.4% (inactive),-19%,-30.9%,inactive,inactive,inactive,–,–,–,–,–
O=c1[nH]c2cc([N+](=O)[O-])c([N+](=O)[O-])cc2[nH]c1=O,inactive,3.97% (inactive),-1.11%,2.64%,inactive,inactive,inactive,inactive,–,–,–,–
Ic1ccc(N2CCN(Cc3c[nH]c4ncccc34)CC2)cc1,inactive,0.316% (inactive),-23.2%,-22.2%,inactive,inactive,inactive,inactive,–,–,–,–
O=C(O)CNC(=O)C(CS)Cc1ccccc1 (stereo unspecified),inactive,0.149% (inactive),-2.09%,-2.71%,inactive,–,–,inactive,–,–,–,–
Cn1c(=O)c2[nH]c(-c3ccccc3)nc2n(C)c1=O,inactive,1.32% (inactive),63.6%,55.6%,inactive,inactive,inactive,–,–,–,–,–
O=C(O)[C@@H]1C[C@@H](C(=O)O)N1,inactive,-10.7% (inactive) and 0.262% (inactive),-15.8% and -6.72%,-25% and -8.29%,inactive,inactive,inactive,inactive,–,–,–,–
NC(CCCP(=O)(O)O)C(=O)O (stereo unspecified),inactive,0.0706% (inactive),-11.8%,-9.55%,inactive,–,–,inactive,–,–,–,–
COc1cccc(OC)c1OCCNCC1COc2ccccc2O1 (stereo unspecified),inactive,3.94% (inactive) and -4.43% (inactive),10.2% and -61.3%,14.3% and -62.3%,inactive,–,–,inactive,–,–,–,–
Oc1ccc(C2CNCc3sccc32)cc1O (stereo unspecified),inactive,-2.2% (inactive),25.9%,25.8%,inactive,–,–,inactive,–,–,–,–
COc1cccc(C(=O)NCCN2CCN(c3ccc(Cl)cc3)CC2)c1,inactive,-1.54% (inactive),-16.3%,-18.1%,inactive,inactive,inactive,inactive,–,–,–,–
CN1[C@@H](CC(=O)c2ccccc2)CCC[C@H]1C[C@H](O)c1ccccc1,inactive,-1.25% (inactive),24.6%,23.7%,inactive,–,–,–,–,–,–,–
Cc1ccc(C(=O)O[C@H](C(=O)O)[C@@H](OC(=O)c2ccc(C)cc2)C(=O)O)cc1 (tested in a mixture with another compound),inactive,-0.359% (inactive),35.2%,38.6%,inactive,–,–,–,–,–,–,–
CN1CCc2cc(NC(=O)Nc3cccnc3)ccc21,inactive,0.252% (inactive),32.8%,37.5%,inactive,inactive,inactive,inactive,–,–,–,–
O=C(O)c1cc(=O)c2c(Cl)cc(Cl)cc2[nH]1,inactive,4.31% (inactive) and -0.435% (inactive),15.8% and 12.6%,22.3% and 11.7%,inactive,inactive,inactive,inactive,–,–,–,–
NCCCCCCCCCCN,inactive,-1.41% (inactive),42.1%,42.6%,inactive,inactive,inactive,inactive,–,–,–,–
C=C/C(C)=C/[C@@]1(C)SC(=O)C(C)=C1O,inactive,0.111% (inactive),30.8%,34%,inactive,–,–,–,–,–,–,–
N#C/C(=C\c1ccc(O)c(O)c1)C(=O)c1ccc(O)c(O)c1,inactive,-0.353% (inactive),19.5%,19.3%,inactive,inactive,inactive,–,–,–,–,–
